“And” between values parts separate entries of the source, which are not always exact repeats. Identical values can stand only once. Inconclusive results are not listed. More than one record can exist for a structure, and the calls need not agree. Values without a mark were called inactive. The source made the active and inactive calls. Calls follow the shape of the dose curve; as a rule, active = well fitted activation curve with a large enough effect; inconclusive = small, poorly fitted or top-dose-only effect; inactive = no such curve, though single readings can be large or run the other way.
Potency is read from the fitted curve at half-maximal effect.

This assay deals with Cellular tumor antigen p53 (Homo sapiens) (UniProt P04637). The assay can be described thus: Primary qHTS for small molecule compounds that upregulate eGFP-tagged delta133p53alpha (in N-terminal) cells. (AID 2060322). Also: nearly all actives have a fitted effect of over 75% in size.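 As to activation: cells pre-induced with doxycycline then dosed without doxycycline; series mostly up to about 56 µM; 0% = DMSO vehicle and 100% = reference activator.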 As to conditions: NCI-H358 eGFP-delta133p53alpha fluorescence, 24 h; activation: active compounds read high. The text has this: Assay Development and Screening Technology
Cellular tumor antigen p53 (Homo sapiens), sequence (P04637 whole entry, looked up): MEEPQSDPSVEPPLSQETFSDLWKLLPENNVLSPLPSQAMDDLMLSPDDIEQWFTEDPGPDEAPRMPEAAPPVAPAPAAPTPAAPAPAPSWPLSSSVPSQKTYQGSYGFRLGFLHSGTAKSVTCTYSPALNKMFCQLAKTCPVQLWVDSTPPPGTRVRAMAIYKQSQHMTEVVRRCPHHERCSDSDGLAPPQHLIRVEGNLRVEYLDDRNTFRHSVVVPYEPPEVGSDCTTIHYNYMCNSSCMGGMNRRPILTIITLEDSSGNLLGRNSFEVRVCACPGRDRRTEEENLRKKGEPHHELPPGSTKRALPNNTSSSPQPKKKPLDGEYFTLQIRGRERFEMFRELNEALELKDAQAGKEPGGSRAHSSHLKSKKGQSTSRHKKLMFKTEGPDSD
National Center for Advancing Translational Sciences (NCATS),
National Institute of Health (NIH), Rockville, Maryland
Cellular senescence (CS) is one of the hallmarks of aging and age-related diseases. Senescent cells are characterized by an irreversible growth arrest, an increase in senescence-associated beta-galactosidase (SA-beta-gal) activity and p16INK4a expression, an activation of the DNA damage response pathways, and the emergence of a senescence-associated secretory phenotype (SASP).
Delta133p53alpha, a human/primate-specific p53 protein isoform, delays or inhibits the induction of CS and SASP in various types of human cells, including progeria-derived fibroblasts, primary normal astrocytes, and CD8+ T lymphocytes. Induction of delta133p53alpha with small molecule compounds may provide therapeutic opportunities for inhibition of senescence/SASP-associated pathologies in progeria syndromes, astrocyte-mediated neuroprotection in neurodegenerative diseases, and possibly prevention and treatment of a wider range of senescence- and aging-associated diseases.
Here we report the development and validation of a cell-based quantitative high throughput screening (qHTS) assay in 1,536-well format. This qHTS assay uses the NCI-H358 cell line with doxycycline-inducible expression of enhanced green fluorescent protein (eGFP)-tagged delta133p53alpha, which allows efficient and highly quantitative measurement of the protein levels.
PROTOCOL TABLE (as described by Inglese J, Shamu CE and Guy RK. 2007)
SEQUENCE No. (e.g., 1, 2, 3, etc.); […] (e.g., Cells, Incubation, Reagent, etc.); VALUE; DESCRIPTION.
1; Cells; 4uL; 800 doxycycline treated cells / well in doxycycline-free media, 1536-well black, clear-bottom low base Aurora microplates.
2; Compounds; 23 nL; Kalypsis pin tool (Wako) equipped with 1536-well pin heads, 5-azacytidine positive control.
3; Incubation; 24 hr; 37C, 5% CO2; 95% relative humidity.
4; Aspiration; 1x; BioTek EL406 washer dispenser (Agilent).
5; Fixing; 3.5% paraformaldehyde, BioTek EL406 washer dispenser (Agilent).
6; Washing; 1x PBS; BioTek EL406 washer dispenser (Agilent).
7; Nuclei staining; 1:1000 dilution of Hoechst 33342 (Thermofisher), BioTek EL406 washer dispenser (Agilent).
8; Incubation; 20 min; in the dark at room temperature.
9; Washing; 2x, 1x PBS (ThermoFisher), BioTek EL406 washer dispenser (Agilent).
10; Reagent; 10 uL; 1x PBS per well, sealed with clear adhesive tape.
NOTES (numbers refer to sequence numbers above).
1. NCI-H358 cells expressing eGFP-tagged delta133p53alpha were grown in T75 culture flasks and treated with doxycycline for 24h, at 10 ng/ml for eGFP-D133p53a cells (N-terminal cell) and 100 ng/ml for D133p53a-eGFP cells (C-terminal cells). Cells were trypsinized, counted using a Counted 3 Automated Cell Counter (Thermo Fisher), and diluted to a concentration of 200,000 cells/ml. A Multidrop Combi Reagent Dispenser (ThermoFisher) was used to dispense 800 cells/well in […] of doxycycline-free media, into 1536-well black/clear bottom low base plates (AuroraMicroplates).
2. After plating cells, 23 nl of compound library, DMSO vehicle control or positive control (5-azacytidine) were transferred by Pin Tool (Wako). The plate map layout was the same for each plate: (column 1) non-doxycycline treated cells + DMSO vehicle control; (column 2) doxycycline treated cells + DMSO vehicle control baseline; (column 3) doxycycline treated cells + positive control 57.5 uM final concentration 5-azacytidine; (column 4) doxycycline treated cells + serial dilution of 5-azacytidine, 16-point 1:2 titration spanning 1.8 nM to […] final concentration; (columns 5-48) doxycycline treated cells + titration of library compounds.
3. Cells were incubated at 37 °C, 5 % CO2, 95% RH with breathable metal lid for 24h.
4-10. […] After two washes, 10 ul of 1X PBS (Thermo Fisher) was dispensed to each well. Clear adhesive plate seals (VWR) were applied and plates stored at 4 °C.
11. […]
(In general: In qHTS, concentration-response curves come from the screen itself.)
In the case of `COc1cc(F)c(C(C)C)cc1-c1ccc(C(F)(F)F)cc1CN1C(=O)OC(c2cc(C(F)(F)F)cc(C(F)(F)F)c2)C1C` (stereo not given), the activation is -6.68%.

On to `C[C@@H]1O[C@@H](O[C@H]2[C@H](OC(=O)[C@]34CCC(C)(C)C[C@H]3C3=CCC5[C@@]6(C)C[C@H](O)[C@H](O[C@@H]7O[C@H](CO)[C@@H](O[C@H]8OC[C@](O)(CO)[C@H]8O)[C@H](O)[C@H]7O)[C@@](C)(CO)C6[C@H](O)C[C@@]5(C)[C@]3(C)C[C@H]4O)OC[C@H](O)[C@@H]2O)[C@H](O)[C@H](O)[C@H]1O[C@@H]1OC[C@@H](O)[C@H](O[C@@H]2OC[C@](O)(CO)[C@H]2O)[C@H]1O` (stereo not given in full), for which the activation is -17.6%.

Regarding `COc1nc(C)cnc1NS(=O)(=O)c1cccnc1-c1ccc(-c2nnco2)cc1`, the activation is 13.1% and 3.34%.

Take `Cc1cc(C=c2sc3nc4ccccc4n3c2=O)c(C)n1-c1ccccc1`: the activation is -10.2%.

For `CO/N=C(/C(=O)N[C@@H]1C(=O)N2C(C(=O)O)=C(CSC(=O)c3ccco3)CS[C@H]12)c1csc(N)n1`, the activation was -18.6% and -3.67%.

In the case of `O=C(O)C(S)C(S)C(=O)O` (stereo not given), the activation is -37.9%.

As to `C[C@@H]1O[C@@H](OC[C@H]2O[C@@H](Oc3cc(O)cc4c3C(=O)C(O)(Cc3ccc(O)cc3)O4)[C@H](O)[C@@H](O)[C@@H]2O)[C@H](O)[C@H](O)[C@H]1O` (stereo not given in full), the activation is -11.5%.

`Cc1cc(N2CCOCC2)ccc1Nc1nc(NC2CCCCC2)c2[nH]cnc2n1`: the activation was 7.16%.

For `S=C(S)OC1CC2CC1C1CCCC21` (stereo not given), the activation was -23.4%.

As for `Cc1cc(-c2nncc3c(C(C)(C)C)c(OCc4ncnn4C)nn23)no1`, the activation is 6.68%.

For `NC(=O)OCC(COC(N)=O)c1ccccc1`, the activation was -10.4% and 18.4% and 1.5%.

As to `CCNC(=O)Nc1ncc(-c2cc(-c3c(C)cc(OC)cc3C)nc(-c3cnccn3)n2)s1`, the activation is -5.36%.

As to `O=C1OC(c2ccc(O)cc2)(c2ccc(O)cc2)c2ccccc21`, the activation was 10.7%.

Consider `COc1ccccc1[C@H](c1cccc2ccccc12)[C@@](C)(C#N)C(=O)N1CCC(c2cccc(C(F)(F)F)c2)CC1`, for which the activation was 0.109%.

Regarding `OC(c1cc(C(F)(F)F)nc2c(C(F)(F)F)cccc12)C1CCCCN1` (stereo not given), the activation is -0.154%.

Consider `O=C1C=CC(O)(/C=C/C(=O)OC[C@H]2O[C@@H](Oc3ccc(O)cc3)[C@H](O)[C@@H](O)[C@@H]2O)C=C1`, for which the activation was 6.25%.

In the case of `NC(N)=NC(N)=NCCc1ccccc1`, the activation is -18.4% and -5.97%.

For `CCn1cc(NC(=S)Nc2cc(Cl)ccc2OC)c(C(N)=O)n1`, the activation is -5%.

As for `CCCCCCCCCCCCCCCC(=O)O[C@H]1[C@@H](O)[C@@H](O)[C@@H]([C@H](NC(=O)[C@@H]2C[C@@H](CCC)CN2C)[C@H](C)Cl)O[C@@H]1SC`, the activation was 17.9%.

`C=C1CCC2C(C)(C)CC(O)CC2(C)C1CCC(C)CC(=O)O` (stereo not given): the activation is 2.68%.

For the compound `CN1c2ccccc2C(=O)N2CCc3c([nH]c4ccccc34)C21` (stereo not given), the activation was -3.8% and the Potency is 2.69 µM (active).

Regarding `O=C(O)Cc1ccc(-c2ccccc2)cc1`, the activation was -6.21%.

For the compound `COc1c(C)c(C(=O)c2ccc(N)c(C(=O)O)c2)n2ccccc12`, the activation is 10% and 14.3%.

Regarding `COc1ccc(-c2ccc3c(N4CCOCC4C)nc(N4CCOCC4C)nc3n2)cc1CO` (stereo not given), the activation is 7.14%.

As for `CC(=O)N1CCN(NC(=O)c2ccc(F)cc2)CC1`, the activation is -2.39%.

Take `C=C(F)c1sc(CNCCCNc2cc(=O)c3ccccc3[nH]2)c(C)c1Br`: the activation is 18.1%.

Turning to `O=C(NCCCc1ccccc1)c1cccc(-c2cc(O)c3ncccc3c2)c1`, the activation is 7.67%.

Take `COc1cc(C(CO)C(OC2OC(CO)C(O)C(O)C2O)c2ccc(O)c(OC)c2)ccc1O` (stereo not given): the activation was 20.5%.

For the compound `CCCC(=O)NCCc1csc(-c2ccc(Cl)cc2)n1`, the activation was 1%.

Take `COc1cc(-c2cn(C3CCc4c(F)cccc4N(CC(F)(F)F)C3=O)nn2)ccc1-n1cnc(C)c1` (stereo not given): the activation was 6.68%.

Consider `CC(C)=C[C@@H]1[C@H](CO[C@@H]2O[C@H](CO)[C@@H](O)[C@H](O)[C@H]2O)C1(C)C`, for which the activation is -9.82%.

On to `O=c1[nH]c2ccccc2c2ccccc12`, for which the activation is 11.2%.

Turning to `CC1CCN(c2cc(N3CCN(C)CC3)ccc2NC(=O)c2cc(C#N)c[nH]2)CC1`, the activation was 4.19% and 20.5%.

In the case of `O=C1c2ccccc2-[n+]2ccc3c([nH]c4ccccc43)c21`, the Potency was 15.3 µM (active).

For the compound `CCc1nc(C(N)=O)c(Nc2ccc(N3CCC(N4CCN(C)CC4)CC3)c(OC)c2)nc1NC1CCOCC1`, the activation was -44.7%.

In the case of `Nc1ncnc2c1ncn2[C@@H]1O[C@H](COP(=O)(O)OP(=O)(O)OP(=O)(O)OP(=O)(O)OC[C@@H]2O[C@H](n3cnc4c(N)ncnc43)[C@@H](O)[C@H]2O)[C@@H](O)[C@H]1O`, the activation is -42.2%.

In the case of `COC(=O)c1cc(OC)c(O[C@@H]2O[C@@H](C)[C@H](O)[C@@H](O)[C@H]2O)c(OC)c1`, the activation was 1.53%.

Turning to `COc1cc(O)cc2c1C(=O)OC(C)CCCCCCC2` (stereo not given), the activation was 1.79%.

With `CCCCc1ccc(NS(=O)(=O)c2ccc(C)c(C(=O)N3CCN(c4cccc(C)c4C)CC3)c2)cc1`, the activation was -4.4%.

(Values after PubChem BioAssay (NCATS).)
